GBA mod – human lysosomal glucosylceramidase modulation | P04062 | hit rate 1.1% among 48,000 | purified enzyme, resorufin glucoside fluorescence (screen aimed at inhibitors), 20 min | Potency, µM | AID 360; in the data active = potency below about 15 µM; inconclusive = mostly about 16 µM to 33 µM;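 also: the screen sought inhibitors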
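Compounds titrated against 0.2 nM normal enzyme, 30 uM resorufin beta-D-glucopyranoside substrate, citrate/phosphate buffer with taurocholate and tween-20, pH 5.9. Reaction ran 20 min at room temperature; fluorescence (Ex 548/Em 600) gave AC50.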
Hsp90 Hop PPI – changes Hsp90-Hop TPR2A binding signal, up or down. AlphaScreen TPR2A-His6 binding biotin-Hsp90 C-terminal peptide. Potency, µM (doses to about 57 µM). hit rate 0.44% among 71,000; active = well fitted curve in either direction with a large enough effect; inconclusive = small, poorly fitted or top-dose-only effect, or another doubt
Bst PK mod – modulators of Bacillus stearothermophilus pyruvate kinase. purified pyruvate kinase, luminescence ATP production; ribose 5-phosphate activator present at AC10. Potency, µM. hit rate 1.2% among 51,000. AID 361; in the data active = potency below about 11 µM; inconclusive = mostly about 12 µM to 25 µM;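 the screen sought inhibitors and activators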
Tau filament bind – binders of human tau filaments; recombinant tau filaments, thioflavin S fluorescence, 15 h; filaments grown with octadecylsulfate alongside compound; AID 596; Potency, µM (top dose mostly 57.1 µM); hit rate 2% among 71,000;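 also: actives lower thioflavin S fluorescence by blocking filaments or displacing dye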
Target sequence (P10636 whole entry, looked up): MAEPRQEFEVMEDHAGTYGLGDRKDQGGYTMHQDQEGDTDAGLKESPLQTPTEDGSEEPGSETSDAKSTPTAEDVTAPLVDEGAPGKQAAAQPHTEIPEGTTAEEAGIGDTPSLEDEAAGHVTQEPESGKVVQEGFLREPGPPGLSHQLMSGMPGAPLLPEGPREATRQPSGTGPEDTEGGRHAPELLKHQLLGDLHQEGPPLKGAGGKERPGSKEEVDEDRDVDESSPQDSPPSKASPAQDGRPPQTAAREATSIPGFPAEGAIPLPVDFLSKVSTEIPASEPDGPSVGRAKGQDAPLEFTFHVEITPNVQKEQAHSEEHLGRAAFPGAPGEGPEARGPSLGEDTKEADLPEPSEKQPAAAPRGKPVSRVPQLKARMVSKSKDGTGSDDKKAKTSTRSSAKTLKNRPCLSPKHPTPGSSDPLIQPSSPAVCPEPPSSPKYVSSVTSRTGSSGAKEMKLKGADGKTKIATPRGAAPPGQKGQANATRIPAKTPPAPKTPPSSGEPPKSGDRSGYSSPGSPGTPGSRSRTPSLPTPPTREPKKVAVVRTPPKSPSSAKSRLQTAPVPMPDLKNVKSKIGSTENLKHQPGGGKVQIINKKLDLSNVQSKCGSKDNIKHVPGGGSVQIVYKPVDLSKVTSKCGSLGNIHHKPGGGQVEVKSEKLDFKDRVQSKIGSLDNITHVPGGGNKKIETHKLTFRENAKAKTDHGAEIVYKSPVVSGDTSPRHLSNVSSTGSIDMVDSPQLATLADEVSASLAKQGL
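Recombinant tau protein (human, 1 uM final) plus 30 uM ODS in HEPES pH 7.4 with NaCl, DTT and thioflavine S. Compound present from the start; fluorescence at 510 nm after 15 h, 37 C.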
15-hLO inh – 15-hLO (ALOX15) enzyme inhibition; hit rate 1.4% among 74,000; P16050; purified 15hLO-1, xylenol orange hydroperoxide absorbance; Potency, µM (doses to about 57.1 µM), hits mostly inhibitors; also: nearly all actives have a fitted effect of over 55% in size
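Purified human 15hLO-1 (40 nM) in 25 mM Hepes pH 7.5, 0.01% Triton X-100, preincubated 15 min RT with compound, then 50 uM arachidonic acid for 6 min. Hydroperoxide read by ferrous/xylenol orange, 30 min; 573/405 nm absorbance ratio gave progress.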
USP2a inhib – blocks human ubiquitin-specific protease USP2a; Potency, µM (series often up to 38.3 µM), usual class: inhibitors; AID 927; O75604; USP2a enzymatic assay, qHTS inhibition; hit rate 0.1% among 60,000; also: nearly all actives have a fitted effect of over 60% in size
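USP2 core (20nM final) preincubated 30 min RT with compound, then Ub-PLA2 20nM and NBD C6-HPC 20uM final added; buffer 20mM Tris-HCl pH 8.0, 2mM CaCl2. Fluorescence Ex 460/Em 535 read at 0 and 2.5 h; normalized to NEM.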
A number is an active result; i = inactive; ? = inconclusive; nt = no result shown; [ ] = another dose, or the depositor's remark. In the library only some 4.6% were active in any assay of this set; here they are far more common. Unless noted, calls follow the shape of the dose curve; as a rule, active = well fitted curve in the direction sought with a large enough effect; inconclusive = small, poorly fitted or top-dose-only effect, or another doubt; inactive = no such curve, though single readings can be large; an effect the other way counts as inactive or inconclusive.

SMILES | GBA mod | Hsp90 Hop PPI | Bst PK mod | Tau filament bind | 15-hLO inh | USP2a inhib
CC(=Nc1ccc(O)cc1)c1sc2ccccc2c1O | i | i | ? | i | i | i
Oc1c(Cl)cc(Cl)cc1Sc1cc(Cl)cc(Cl)c1O | nt | i | i | ? | 16µM | i
CC(C)Oc1cccc(C(=O)Nc2ccc(NC(=O)c3ccco3)cc2)c1 | 11.2 | i | i | i | i | i
NC1=CC(=O)c2cccc3cccc1c23 | i | i | i | i | 5µM | i
O=C(Nc1cccc2cccc(NC(=O)c3ccco3)c12)c1ccco1 | i | i | i | 12.6µM | i | i
NC(N)=NCCC[C@H](NC(=O)CC1(CC(=O)N2CCN(C3c4ccccc4NC(=O)c4ccccc43)CC2)CCCC1)C(=O)NCCn1c(=O)n(-c2ccccc2)n(-c2ccccc2)c1=O (stereo partly specified) | nt | nt | nt | nt | 20µM | nt
COc1cccc(Cn2c(=O)c(-c3ccc(Cl)cc3)nc3cnc(N4CCNCC4)nc32)c1 | nt | i | nt | 3.98µM | i | ?
C=CCNc1nc(N2CCCC2)nc2ccccc12 | 11 | i | nt | i | i | i
COc1cccc(Cn2c(=O)c(-c3ccc(Cl)cc3)nc3cnc(OC)nc32)c1 | nt | i | nt | 12.6µM | i | i
COC(=O)c1ccc(C2C(C#N)=C(C)NC3=C2C(=O)CC(C)(C)C3)cc1 (stereo unspecified) | 12.2 | i | i | i | i | i
CCc1ccc(C2CC(=O)N3CN(c4ccccc4)CSC3=C2C#N)cc1 (stereo unspecified) | nt | ? | nt | ? | 2.5µM | nt
Cc1c(C)[n+](=O)c2c(n1[O-])CCC2 | nt | nt | i | nt | nt | nt
CN(O)/C=c1/ccc2c(n1)C(=O)C=CC=2 | i | 2µM | i | i | i | i
Clc1ccc(Cl)c(-c2nn3c(COc4ccccc4)nnc3s2)c1 | i | i | i | i | 10µM | i
CCOc1nc(C#N)nc(N2CCCCC2)n1 | i | i | i | 12.6µM | i | i
c1ccc2c(c1)CCN(c1ncnc3nc[nH]c13)C2 | nt | i | nt | i | i | nt
C[C@@H](C(=O)O)c1ccc(C(=O)c2cccs2)cc1 | nt | i | nt | i | i | i
COc1cccc(C(=O)Nc2c(C(N)=O)oc3ccccc23)c1 | nt | i | nt | i | i | nt
COc1ccccc1-c1nc(N(C)Cc2ccco2)c2ccccc2n1 | nt | i | nt | 7.9µM | i | i
N#CC1=C2SCN(c3ccc(F)cc3)CN2C(=O)CC1c1cccc(F)c1 (stereo unspecified) | nt | i[2.3 µM] | nt | i | ? | nt
CCN(CC)CCNC(=O)Cc1c(C(=O)O)n(C)c2ccccc12 | i | i | i | i | i | i
Cc1cccc(CNc2cc(-c3ccoc3)ncn2)c1 | nt | i | nt | i | i | i
O=C(OCc1ccccc1)Oc1cncc(C(=O)O)c1 | i | i | i | i | i | i
CCOc1ccc(C(=O)Nc2c(C(N)=O)oc3ccccc23)cc1 | i | i | 4 | i | ? | i
CCOc1ccc(OCc2cccc(C(=O)N3CCOCC3)c2)cc1 | i | i | 8.48 | i | i | i
SMILES | GBA mod | Hsp90 Hop PPI | Bst PK mod | Tau filament bind | 15-hLO inh | USP2a inhib
FC(F)C(F)(F)C1=CC(c2cccs2)=NCCN1 | ? | i | i | 15.8µM | i | i
O=C(CSc1ncccn1)NCc1ccc(F)cc1 | i | i | i | i | i | i
COC(=O)c1cc(-c2ccccc2)sc1NC(=O)c1cc(C)on1 | nt | nt | nt | nt | i | nt
COC(=O)c1ccc(C(=O)Nc2ccc(N)cc2N)cc1 | i | i | i | 12.6µM | i | i
O=C1CSC(c2ccco2)N1 (stereo unspecified) | nt | i | nt | i | i | i
CC1=CC(=O)[C@@H]2C[C@H]1C2(C)C | nt | nt | nt | nt | i | nt
O=C(Nc1nsc(-c2ccccc2)n1)c1cccs1 | i | i | 7.8 | i | i | i
CCC(C)NC(=O)C1c2ccccc2C(=O)N1Cc1ccccc1OC (stereo unspecified) | i | i | i | i | i | i
NC(=O)c1cc(Br)cc2c3c([nH]c12)CCCC3 | ? | i | 0.69 | i | 7.9µM | ?
CC(C(=O)NC(=O)NCc1ccccc1)N1C(=O)c2ccccc2C1=O (stereo unspecified) | nt | nt | i | nt | nt | nt
CCOc1ccc(Nc2c3c(nc4ncnn24)CC(C)CC3)cc1 (stereo unspecified) | nt | i | nt | i | i | i
c1cn2cc(-c3ccc4c(c3)OCO4)nc2s1 | i | i | 8.9 | i | ? | i
CC(C)(C)c1[nH]nc2c1C(c1cccnc1)C(C#N)=C(N)O2 (stereo unspecified) | nt | nt | nt | nt | i | nt
N#C/C(=C\c1ccc(O)c(O)c1)C(=O)OCCc1cccs1 | nt | 3.98µM | nt | i | ? | nt
c1ccc(OCc2nnc3sc(-c4cccs4)nn23)cc1 | i | i | i | i | ? | i
COc1ccccc1NC(=O)c1ccc(N)cc1 | i | i | i | i | i | i
C=CCOc1ccccc1CNn1nnnc1N | i | i | i | i | i | i
CC1=C(C#N)C(=O)N(C)C(C)(C)C1 | i | i | i | i | i | i
Cc1ccc(NC(=O)NC2=N/C(=C(/C#N)C(=O)N3CCCC3)c3ccccc32)cc1 | 9 | i | ? | 5.01µM | i | i
N#C/C(=C\c1ccc(O)c(O)c1)C(=O)c1ccc(O)c(O)c1 | nt | ? | nt | i | 3.98µM | i
Cc1cc(C(c2nnnn2Cc2ccccc2)N2CCOCC2)c(C)n1-c1ccc2c(c1)OCO2 (stereo unspecified) | nt | i | i | i | ? | nt
O=C(/C=C/c1ccc(O)c(O)c1)OCCc1ccccc1 | nt | nt | nt | nt | 0.5µM | i
Cc1nc(/N=C(\N)Nc2ccccc2)nc2ccccc12 | nt | nt | 9.3 | nt | nt | nt
O=C1NC(c2ccccn2)Nc2sc3c(c21)CCC3 (stereo unspecified) | i | 31.6µM | nt | i | i | i
COc1cccc(Cn2c(=O)c(-c3ccc(Cl)cc3)nc3cncnc32)c1 | nt | i | nt | 25.1µM | i | i
COC(=O)c1ccccc1NC(=O)Nc1cc(C)cc(C)n1 | i | i | i | i | i | i
COc1ccc2nc(-c3ccccc3)[nH]c2c1 | nt | i | 6.04 | i | i | i

From PubChem BioAssay
